The structures appear in SMILES notation. Records with an inconclusive call do not appear. Where a call stands in place of a potency, no number is given. The source made the active and inactive calls. The call rests on the fitted dose curve; in most records, active means well fitted curve in the direction sought with a large enough effect in the repeat runs; inconclusive means weak or mixed curves; inactive means no such curve, though single readings can be large; an effect the other way counts as inactive or inconclusive.
Further: nearly all actives have a fitted effect of over 45% in size.

A short description of the first experiment: qHTS assay to identify small molecule antagonists of the androgen receptor (AR) signaling pathway - cell viability counter screen (AID 743033). Conditions: AR-bla HEK293 viability, CellTiter-Glo luminescence, 16 h; series mostly up to 58.5 µM.
`O=C(OCC1CCC2OC2C1)C1CCC2OC2C1` (configuration not stated): the call was inactive.

Turning to `C[C@]12CC[C@@H]3c4ccc(O)cc4CC[C@H]3[C@@H]1C[C@@H](O)[C@@H]2O`, the compound was classed as inactive.

On to `O=C(O)CCCCCCCCC(=O)O`, for which the compound was called inactive.

`CCCCCCC=O`: the outcome was inactive.

As to `O=S(=O)(O)c1ccccc1`, the compound was called inactive.

Take `CC(C)OP(=O)(CP(=O)(OC(C)C)OC(C)C)OC(C)C`: the compound was called inactive.

As for `C=CC[N+](C)(C)CC=C`, the call was inactive.

Take `CC(=O)OCc1ccco1`: the outcome was inactive.

Regarding `O=C(O)c1ccc(S(=O)(=O)N(Cl)Cl)cc1`, the call was inactive.

In the case of `CCOC(=O)n1ccn(C)c1=S`, the result was inactive.

In the case of `Nc1ccc(Cl)c(N)c1`, the compound was classed as inactive.

In the case of `CCCCCCCCCCCC(=O)OC`, the call was inactive.

Turning to `C=C(C)[C@H]1CC=C(C)C(=O)C1`, the compound was classed as inactive.

With `NCCCCCCN`, the compound was called inactive.

Turning to `CC1(C)OC[C@@H]2O[C@@]3(C(=O)O)OC(C)(C)O[C@H]3[C@@H]2O1`, the call was inactive.

For `CCOCC(=O)O`, the compound was classed as inactive.

Regarding `CSc1ccc(Cl)cc1`, the compound was called inactive.

Consider `CN(C)c1ccc(O)c2c1C[C@H]1C[C@H]3[C@H](N(C)C)C(=O)C(C(N)=O)=C(O)[C@@]3(O)C(=O)C1=C2O`, for which the outcome was inactive.

As for `CC(=O)OCCOC(C)=O`, the compound was classed as inactive.

A further experiment is described as follows: qHTS assay to identify small molecule antagonists of the androgen receptor (AR) signaling pathway using the MDA cell line - cell viability counter screen (AID 743041). Conditions: MDA-kb2 viability, CellTiter-Fluor, 16 h, cells co-treated with R1881 androgen agonist; series mostly up to 70.3 µM. In a few lines:
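Same-well cytotoxicity was assessed by CellTiter-Fluor in MDA-kb2 AR-luc cells after 16 h of compound treatment under R1881 agonism.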
For the compound `CC(C)(C)c1cc(Cc2cc(C(C)(C)C)c(O)c(C(C)(C)C)c2)cc(C(C)(C)C)c1O`, the Potency result is “inactive”.

`CCOCCOCCOCCO`: the Potency result is “inactive”.

Take `Clc1ccccn1`: the Potency entry is “inactive”.

With `C=CCc1ccc(OC)c(OC)c1`, the Potency entry is “inactive”.

As for `O=C1c2ccccc2CCc2ccccc21`, the Potency entry was “inactive”.

For the compound `C=CC(C)CCCC(C)(C)O` (configuration not stated), the Potency entry is “inactive”.

Regarding `CCCCCCCCCCO`, the Potency entry is “inactive”.

Take `CN(C)c1ccc(Cc2ccc(N(C)C)cc2)cc1`: the Potency entry is “inactive”.

On to `COc1ccc(OC)cc1`, for which the Potency result is “inactive”.

Regarding `CC1(C)CC(N)CC(C)(CN)C1` (configuration not stated), the Potency entry is “inactive”.

Regarding `CCCCCCCC=O`, the Potency entry was “inactive”.

Regarding `CC(=O)OC1CC(C)OC(C)O1` (configuration not stated), the Potency entry is “inactive”.

Take `COCCOC(=O)c1ccccc1C(=O)OCCOC`: the Potency result was “inactive”.

Turning to `CCCCCCCCCCN`, the Potency entry is “inactive”.

Consider `CCCOC(=O)c1ccccc1`, for which the Potency entry is “inactive”.

As to `NC(=S)NNC(N)=S`, the Potency entry was “inactive”.

As to `CC1(C)NC(=O)NC1=O`, the Potency entry was “inactive”.

Take `CC(=O)c1ccc(O)cc1`: the Potency result was “inactive”.

For the compound `CC(C)(C#N)c1cc(Cn2cncn2)cc(C(C)(C)C#N)c1`, the Potency entry is “inactive”.

Regarding `O=C(OCC1CCC2OC2C1)C1CCC2OC2C1` (configuration not stated), the Potency entry was “inactive”.

Turning to `C[C@]12CC[C@@H]3c4ccc(O)cc4CC[C@H]3[C@@H]1C[C@@H](O)[C@@H]2O`, the Potency entry was “inactive”.

Consider `O=C(O)CCCCCCCCC(=O)O`, for which the Potency entry was “inactive”.

Consider `CCCCCCC=O`, for which the Potency entry was “inactive”.

With `O=S(=O)(O)c1ccccc1`, the Potency entry was “inactive”.

For `CC(C)OP(=O)(CP(=O)(OC(C)C)OC(C)C)OC(C)C`, the Potency entry is “inactive”.

In the case of `C=CC[N+](C)(C)CC=C`, the Potency result was “inactive”.

Consider `CC(=O)OCc1ccco1`, for which the Potency result was “inactive”.

`O=C(O)c1ccc(S(=O)(=O)N(Cl)Cl)cc1`: the Potency result is “inactive”.

On to `CCOC(=O)n1ccn(C)c1=S`, for which the Potency entry was “inactive”.

On to `Nc1ccc(Cl)c(N)c1`, for which the Potency entry is “inactive”.

Regarding `CCCCCCCCCCCC(=O)OC`, the Potency result was “inactive”.

As to `C=C(C)[C@H]1CC=C(C)C(=O)C1`, the Potency entry is “inactive”.

As for `NCCCCCCN`, the Potency result was “inactive”.

Regarding `CC1(C)OC[C@@H]2O[C@@]3(C(=O)O)OC(C)(C)O[C@H]3[C@@H]2O1`, the Potency entry is “inactive”.

For the compound `CCOCC(=O)O`, the Potency entry is “inactive”.

On to `CSc1ccc(Cl)cc1`, for which the Potency result is “inactive”.

`CN(C)c1ccc(O)c2c1C[C@H]1C[C@H]3[C@H](N(C)C)C(=O)C(C(N)=O)=C(O)[C@@]3(O)C(=O)C1=C2O`: the Potency entry was “inactive”.

With `CC(=O)OCCOC(C)=O`, the Potency entry is “inactive”.

Values taken from PubChem BioAssay (Tox21).
